# Assay results: PubChem BioAssay (NCATS)
# Inconclusive results are not listed. Activity calls are given as the source filed them. Calls come from the whole dose curve; tested in HEK293 reporter line.
# Assay: qHTS for Inhibitors of the Functional Ribonucleoprotein Complex (vRNP) of Lassa (LASV) Arenavirus: Viability assay - alamar blue signal for LASV Primary Screen (AID 1347083); note: nearly all actives have a fitted effect of over 80% in size
# Settings: cell viability, alamar blue fluorescence (LASV minigenome counter-screen); series mostly up to 57.5 µM; activity change, negative = reduced viability: at the top concentration
# % is set by controls: 0 for no effect and ±100 for the full control effect; potency is the fitted concentration of half-maximal effect.
SMILES,Potency,"activity change, negative = reduced viability"
Oc1ccc(-c2ccc(-c3cc(Nc4cccc(CNC5CC5)c4)n[nH]3)cc2)c(O)c1,3.06 µM (active),–
CCNc1cc(NC2CCC(O)CC2)nc(Nc2ccc3c(ccn3Cc3ccccc3)c2)n1 (stereo not given),–,-36% (inactive)
O=C(CCCCCCNC(=O)c1cnc(N(c2ccccc2)c2ccccc2)nc1)NO,30.6 µM (active),–
O=C1c2c(O)cc(O)cc2OC(c2ccc(O)c(O)c2)C1O (stereo not given),–,1.86% (inactive)
COc1cc(C(=O)N2CCC(N3CCN(C)CC3)CC2)ccc1Nc1ncc2c(n1)N(C)c1ccccc1C(=O)N2C,17.2 µM (active),–
CCc1ccc(OCc2ccccc2C(=O)Nc2ccc3nc(C)cc(N)c3c2)cc1,21.7 µM (active),–
CN(C(Cc1ccc(OS(=O)(=O)c2cccc3cnccc23)cc1)C(=O)N1CCN(c2ccccc2)CC1)S(=O)(=O)c1cccc2cnccc12 (stereo not given),21.7 µM (active),–
O=C(CCCCCCC(=O)Nc1cccnc1)NO,19.3 µM (active),–
COc1cc2c(cc1-c1c(C)noc1C)ncc1[nH]c(=O)n([C@H](C)c3ccccn3)c12,17.2 µM (active),–
CC=C(C)C(=O)O[C@H]1C(C)=C[C@]23C(=O)[C@@H](C=C(CO)[C@@H](O)[C@]12O)[C@H]1[C@@H](C[C@H]3C)C1(C)C,4.32 µM (active),–
COc1ccc(Nc2cc(-c3cnc(N)nc3)nc(N3CCOCC3)n2)cn1,3.85 µM (active),–
N=c1ccn2c(n1)O[C@H]1[C@H](O)[C@@H](CO)O[C@H]12,–,-23.8% (inactive)
N[C@@]1(C(=O)O)CS(=O)(=O)[C@H]2[C@H](C(=O)O)[C@H]21,19.3 µM (active),–
CN1N=C(N)c2cn([C@@H]3O[C@H](COP(=O)(O)O)[C@@H](O)[C@@H]3O)c3ncnc1c23,34.3 µM (active),–
O=C(O)CCCCCC(=O)NN=C1CCCC1,–,-23.8% (inactive)
O=C(Nc1ccc(Oc2ccnc3[nH]ccc23)c(F)c1)c1cccn(-c2ccc(F)cc2)c1=O,–,-14.5% (inactive)
CN(C)C(=O)/N=N/C(=O)N(C)C,–,3.37% (inactive)
O=C1NC(O)CCN1[C@@H]1O[C@H](CO)[C@H](O)[C@H]1O (stereo not given in full),–,-3.7% (inactive)
Cc1ccc2nc(NCCN)c3ncc(C)n3c2c1,19.3 µM (active),–
O=C1c2ccccc2-c2n[nH]c3cccc1c23,30.6 µM (active),–

SMILES,Potency,"activity change, negative = reduced viability"
CC(C)C(C)C=CC(C)C1CCC2C3=CC=C4CC(O)CCC4(C)C3CCC21C (stereo not given),38.5 µM (active),–
Cc1cc(Cl)ccc1OCCCC(=O)NO,24.3 µM (active),–
CC1(C)CC(O)CC(C)(C)N1[O],–,-27.6% (inactive)
O=c1[nH]c2cc(Cl)c(Cl)cc2[nH]c1=O,–,0.488% (inactive)
Cn1cc(C[C@@H](N)C(=O)O)c2ccccc21,–,0.26% [at 24.7 µM] (inactive)
CCN(CC)CCNC(=O)c1ccc2nc(-c3ccccc3)c(-c3ccc(CN4CCC(n5c(=O)[nH]c6ccccc65)CC4)cc3)nc2c1,21.7 µM (active),–
CC(C)c1cc(-c2n[nH]c(=O)n2-c2ccc3c(ccn3C)c2)c(O)cc1O,0.243 µM (active),–
C=CCn1c(=O)c2c(nc(-c3ccc(S(=O)(=O)O)cc3)n2C)n(C)c1=O,–,19.1% (inactive)
O=c1[nH]c(=O)n([C@H]2C[C@@H](O)[C@@H](CO)O2)cc1C=CBr,–,4.44% (inactive)
C[S+](C)CCC(N)C(=O)O (stereo not given),–,14.5% (inactive)
CCC(C(=O)O)C1CCC(C)C(C(C)C(O)C(C)C(=O)C(CC)C2OC3(C=CC(O)[C@@]4(CC[C@](C)(C5CC[C@@](O)(CC)C(C)O5)O4)O3)C(C)CC2C)O1 (stereo not given in full),4.85 µM (active),–
CC(C)C[C@H](NC(=O)CNC(=O)c1cc(Cl)ccc1Cl)B1OC(=O)CC(CC(=O)O)(C(=O)O)O1 (stereo not given in full),1.93 µM (active),–
Cc1ccc2nc(NC(=O)CSc3nc4c(c(=O)n3-c3ccccc3)SCC4)sc2c1,17.2 µM (active),–
COc1cc(Nc2ncc(F)c(Nc3ccc4c(n3)N(COP(=O)(O)O)C(=O)C(C)(C)O4)n2)cc(OC)c1OC,2.43 µM (active),–
COc1cc(F)c(F)c(Nc2ccc(I)cc2F)c1NS(=O)(=O)C1(C[C@H](O)CO)CC1,–,-13% (inactive)
OC[C@H]1O[C@@H](n2cnc3c(NC4CCCC4)ncnc32)[C@H](O)[C@@H]1O,–,3.92% (inactive)
CCc1ccc(C(=O)Nc2cc(CN3CCN(C)CC3)cc(C(F)(F)F)c2)cc1C#Cc1cnc2ccnn2c1,21.7 µM (active),–
C[C@H](CCC(=O)O)[C@H]1CC[C@H]2[C@H]3[C@@H](CC[C@]12C)[C@@]1(C)CC[C@@H](O)C[C@H]1C[C@@H]3O,–,0.0664% (inactive)
CC(C)C[C@H](CC(=O)O)C(=O)N[C@@H](Cc1c[nH]c2ccccc12)C(=O)N[C@@H](C)c1ccccc1,–,0.114% (inactive)
O=C1NC(=O)C(c2cnc3ccccn23)=C1c1cn2c3c(cccc13)CN(C(=O)N1CCOCC1)CC2,6.85 µM (active),–
